Experimental data from PubChem BioAssay (NCI).
This is part of a sample that, as a whole, favours compounds with a hit. Of some 79,000 tested, about 15% had one in any assay. Activity calls are given as the source filed them. Cut-off read from the data, not from the text of the source: active = growth inhibition above about 70%; inactive = the rest.

What was measured:
[1] = NCI Yeast Anticancer Drug Screen. Data for the rad52 strain (AID 147);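 note: 0% = growth of vehicle-treated control cultures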; details: S. cerevisiae rad52 mutant growth inhibition, hits give high values
Procedure, shortened: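 Here a repair-compromised yeast strain receives each compound; its growth is then quantified and normalised to vehicle-only controls.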

[2] = NCI Yeast Anticancer Drug Screen. Data for the wt1 strain (AID 149);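 note: 0% = growth of vehicle-treated wt1 cultures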; details: S. cerevisiae wt1 strain (SPY 50644) growth inhibition, hits give high values
Procedure, shortened: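 Readout: yeast growth inhibition, normalised to vehicle controls, in the wt1 strain exposed to test compounds.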

[3] = NCI Yeast Anticancer Drug Screen. Data for the mgt1 strain (AID 153); details: S. cerevisiae mgt1 mutant growth inhibition, hits give high values
Procedure, shortened: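 Measured: inhibition of mgt1 yeast growth by compound, normalized to vehicle-treated cultures.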

[4] = NCI Yeast Anticancer Drug Screen. Data for the rad50 strain (AID 155);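 note: 0% = growth of vehicle-only cultures of the same strain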; details: S. cerevisiae rad50 strain growth inhibition, hits give high values
Procedure, shortened: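 Compounds were tested on a yeast strain with an engineered DNA damage repair alteration; the reported value is growth inhibition normalised to vehicle treatment.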

[5] = NCI Yeast Anticancer Drug Screen. Data for the mec2-1 strain (AID 157); details: S. cerevisiae mec2-1 strain, hits give high values
Procedure, shortened: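 Using mec2-1 yeast: add compound, measure growth, express inhibition versus vehicle-treated cultures.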

[6] = NCI Yeast Anticancer Drug Screen. Data for the sgs1 mgt1 strain (AID 161);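 note: 0% = growth of cultures given vehicle only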; details: S. cerevisiae sgs1 mgt1 strain, hits give high values
Procedure, shortened: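 Yeast cells carrying a defined DNA-repair defect were exposed to test compounds. Growth inhibition was measured relative to vehicle-treated controls.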

[7] = NCI Yeast Anticancer Drug Screen. Data for the cln2 rad14 strain (AID 165);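 note: 0% = growth equal to vehicle treated cultures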; details: S. cerevisiae cln2 rad14 strain, hits give high values
Procedure, shortened: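 Yeast strain cln2 rad14, bearing defects in cell cycle control and DNA repair, serves as the test system; values reflect growth inhibition compared with vehicle.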

[8] = NCI Yeast Anticancer Drug Screen. Data for the bub3 strain (AID 167); details: S. cerevisiae bub3 mutant strain, hits give high values
Procedure, shortened: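 Growth of a checkpoint-deficient yeast mutant is measured after compound exposure. Values represent inhibition relative to vehicle.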

[9] = NCI Yeast Anticancer Drug Screen. Data for the mlh1 strain (AID 171);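 note: 0% = growth of vehicle-treated control cultures of the same strain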; details: S. cerevisiae mlh1 strain growth inhibition, hits give high values
Procedure, shortened: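 A yeast strain with a defined genetic lesion serves as the test organism. Cultures receive compound or vehicle, and growth is measured.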

[10] = NCI Yeast Anticancer Drug Screen. Data for the sgs1 strain (AID 173);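 note: 0% = growth of vehicle-only control cultures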; details: S. cerevisiae sgs1 mutant, hits give high values
Procedure, shortened: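 A genetically defined yeast mutant is incubated with the test compound, and its growth is compared to that of the same strain given vehicle.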

[11] = NCI Yeast Anticancer Drug Screen. Data for the mlh1 rad18 strain (AID 175); details: S. cerevisiae mlh1 rad18 strain growth inhibition, hits give high values
Procedure, shortened: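 Steps: expose repair-defective yeast to compound; measure growth; express inhibition against vehicle-treated controls.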

[12] = NCI Yeast Anticancer Drug Screen. Data for the rad50EPP+ strain (AID 151);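 note: 0% = growth of vehicle-treated control cultures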; details: S. cerevisiae rad50 mutant strain, hits give high values
Procedure, shortened: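 Read-out is yeast growth inhibition relative to vehicle; cells used were the rad50EPP+ strain.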

[13] = NCI Yeast Anticancer Drug Screen. Data for the rad14 strain (AID 159);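 note: 0% = growth of vehicle-treated control cultures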; details: S. cerevisiae rad14 strain growth inhibition, hits give high values
Procedure, shortened: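 Compound-treated yeast with a defined DNA-repair lesion; growth inhibition normalised to vehicle-treated cultures.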

[14] = NCI Yeast Anticancer Drug Screen. Data for the CLN2oe strain (AID 163);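 note: 0% = growth of vehicle-only control cultures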; details: S. cerevisiae CLN2oe strain, hits give high values
Procedure, shortened: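 Whole-cell yeast growth assay. A strain engineered for altered cell-cycle control received compound, and inhibition relative to vehicle-treated cultures was recorded.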

[15] = NCI Yeast Anticancer Drug Screen. Data for the wt2 strain (AID 169);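 note: 0% = growth of vehicle-treated yeast cultures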; details: S. cerevisiae wt2 strain growth inhibition, hits give high values
Procedure, shortened: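 Treated yeast vs. vehicle-treated yeast: growth inhibition determined.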

[16] = NCI Yeast Anticancer Drug Screen. Data for the rad18 strain (AID 177); details: S. cerevisiae rad18 mutant growth inhibition, hits give high values
Procedure, shortened: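 Measured value is growth inhibition of a yeast strain bearing a DNA repair alteration, referenced to vehicle-treated cells.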

[17] = at 5.0 µM (retest, dose inferred, filed as 0.5)
[18] = at 50.0 µM (retest, dose inferred, filed as 5.0)

Measured: growth inhibition

CCCCCCCCC/C=C/C=C/C(=O)NCC(=O)NC1C(O)C(O)C(Nc2ncnc3nc[nH]c23)OC1C(O)CO (stereo unspecified)
active: [4]; [18] 83%
inactive: [1]; at 1.2 µM -19% | [1]; at 3.7 µM 11% | [1]; at 11.0 µM 10% | [1]; at 33.0 µM 69% | [1]; at 100.0 µM 67% | [2]; at 1.2 µM -41% | [2]; at 3.7 µM -23% | [2]; at 11.0 µM -27% | [2]; at 33.0 µM 33% | [2]; at 100.0 µM 20% | [3]; at 1.2 µM -33% | [3]; at 3.7 µM -22% | [3]; at 11.0 µM -14% | [3]; at 33.0 µM 43% | [3]; at 100.0 µM 39% | [4]; at 1.2 µM -53% | [4]; at 3.7 µM -47% | [4]; [17] 47% | [4]; at 11.0 µM -52% | [4]; at 33.0 µM -75% | [4]; at 50.0 µM 16.9% | [4]; at 100.0 µM -24% | [5]; at 1.2 µM -61% | [5]; at 3.7 µM -30% | [5]; [17] 9% | [5]; at 11.0 µM 14% | [5]; at 33.0 µM -11% | [5]; [18] 43% | [5]; at 50.0 µM 6.95% | [5]; at 100.0 µM -27% | [6]; [17] 2% | [6]; [18] -55% | [6]; at 50.0 µM 69.2% | [7]; [17] -1% | [7]; [18] -13% | [7]; at 50.0 µM 10.8% | [8]; at 1.2 µM -64% | [8]; at 3.7 µM -38% | [8]; [17] 5% | [8]; at 11.0 µM -58% | [8]; at 33.0 µM 5% | [8]; [18] -16% | [8]; at 50.0 µM 24.9% | [8]; at 100.0 µM 3% | [9]; at 1.2 µM -44% | [9]; at 3.7 µM -38% | [9]; at 11.0 µM -50% | [9]; at 33.0 µM 18% | [9]; at 100.0 µM -29% | [10]; at 1.2 µM -21% | [10]; at 3.7 µM 8% | [10]; at 11.0 µM 14% | [10]; at 33.0 µM 65% | [10]; at 100.0 µM 59% | [11]; [17] 20% | [11]; [18] 41% | [11]; at 50.0 µM 49.4%

O=C1C2C=CC1C1C(=O)OC(=O)C21 (stereo unspecified)
inactive: [1]; at 1.2 µM -18% | [1]; at 3.7 µM -15% | [1]; at 11.0 µM -8% | [1]; at 33.0 µM -14% | [1]; at 100.0 µM -24% | [12]; at 1.2 µM -17% | [12]; at 3.7 µM -21% | [12]; at 11.0 µM -20% | [12]; at 33.0 µM -11% | [12]; at 100.0 µM -45% | [3]; at 1.2 µM -29% | [3]; at 3.7 µM -13% | [3]; at 11.0 µM -6% | [3]; at 33.0 µM -17% | [3]; at 100.0 µM -28% | [4]; at 1.2 µM -3% | [4]; at 3.7 µM -2% | [4]; [17] 49% | [4]; at 11.0 µM 16% | [4]; at 33.0 µM 13% | [4]; at 100.0 µM -2% | [5]; at 1.2 µM -54% | [5]; at 3.7 µM -52% | [5]; [17] 48% | [5]; at 11.0 µM -44% | [5]; at 33.0 µM -51% | [5]; [18] 58% | [5]; at 100.0 µM -45% | [13]; at 1.2 µM -57% | [13]; at 3.7 µM -44% | [13]; at 11.0 µM -48% | [13]; at 33.0 µM -48% | [13]; at 100.0 µM -43% | [6]; [17] 1% | [6]; [18] -6% | [14]; at 1.2 µM -8% | [14]; at 3.7 µM -6% | [14]; at 11.0 µM -24% | [14]; at 33.0 µM -27% | [14]; at 100.0 µM -25% | [7]; [17] 61% | [7]; [18] 25% | [8]; at 1.2 µM -19% | [8]; at 3.7 µM -10% | [8]; [17] 33% | [8]; at 11.0 µM -22% | [8]; at 33.0 µM -7% | [8]; [18] 14% | [8]; at 100.0 µM -23% | [15]; at 1.2 µM -25% | [15]; at 3.7 µM -9% | [15]; at 11.0 µM -35% | [15]; at 33.0 µM -32% | [15]; at 100.0 µM -34% | [9]; at 1.2 µM -45% | [9]; at 3.7 µM -53% | [9]; at 11.0 µM -39% | [9]; at 33.0 µM -64% | [9]; at 100.0 µM -55% | [10]; at 1.2 µM -28% | [10]; at 3.7 µM -31% | [10]; at 11.0 µM -34% | [10]; at 33.0 µM -20% | [10]; at 100.0 µM -39% | [11]; [17] 53% | [11]; [18] 41% | [16]; at 1.2 µM -23% | [16]; at 3.7 µM -2% | [16]; at 11.0 µM 3% | [16]; at 33.0 µM -28% | [16]; at 100.0 µM -10%
active: [4]; [18] 77% | [4]; at 50.0 µM 83.2% | [5]; at 50.0 µM 90.8% | [6]; at 50.0 µM 89.2% | [7]; at 50.0 µM 91.8% | [8]; at 50.0 µM 89.8% | [11]; at 50.0 µM 82.9%
